The source of these data is the supplement of paper PMC11219838.

Values without a mark were called inactive.

One experiment concerns Caenorhabditis elegans dauer (daf-2(e1370)). Kind of experiment: proportion of mobile C. elegans dauer larvae relative to DMSO control (fraction of DMSO control); higher = more viable, less nematicidal, active = 0.63 or less; extreme values may be limits of the assay. To be noted: 60 µM; 5 days; temperature: 20 °C. Summed up:
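Compound was added by pinning to 60 µM final, giving 0.6% v/v DMSO, in 96-well plates containing about 20 C. elegans dauers per well in liquid NGM. These dauers came from synchronized larvae held on MYOB plates with E. coli OP50 for 48 h at 25 °C. Plates were sealed and shaken at 200 rpm at 20 °C for 5 days. Under a dissection microscope, the proportion of mobile worms was scored relative to DMSO wells, and two biological replicates were averaged.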
In the case of `Cc1ccc(-c2noc(-c3ccc(Cl)cc3)n2)cc1`, the “proportion of mobile C. elegans dauer larvae” value was 1.
`COc1ccc(-c2nnc(SCC(=O)Nc3c(F)cc(F)cc3Br)o2)cc1`: the “proportion of mobile C. elegans dauer larvae” value is 1.
Still for that read-out and setting: the figure for `COc1ccc(-c2noc(-c3ccccc3C(=O)Nc3cccc(C)c3C)n2)cc1` is 1; for `Fc1ccc(-c2noc(-c3ccc(Cl)cc3)n2)cc1` it is 1; for `Fc1ccc(OCc2nc(-c3ccc(Cl)cc3)no2)cc1` it is 1.
Still for that read-out and setting: the figure for `COc1ccc(Br)cc1-c1noc(-c2ccncc2)n1` is 1; for `Cc1ccccc1OCc1nc(-c2cccc(C(F)(F)F)c2)no1` it is 1; for `O=C(CSc1nnc(-c2ccccc2)o1)NC1CCCCC1` it is 1.
Take `Clc1ccccc1OCc1nc(-c2ccc(Br)cc2)no1`: the “proportion of mobile C. elegans dauer larvae” value was 1.
Same read-out and setting: the figure for `Clc1ccc(CSc2nnc(-c3ccccn3)o2)cc1` is 1; for `O=C(CSc1nnc(-c2ccco2)o1)Nc1cccc(Cl)c1Cl` it is 1.
Take `O=C(CSc1nnc(-c2ccc(Br)cc2)o1)OCc1ccccc1`: the “proportion of mobile C. elegans dauer larvae” value was 1.
The same measure, in the same setting: the figure for `Clc1cc(Br)ccc1OCc1nc(-c2cccnc2)no1` is 1; for `COc1cccc(OCc2nc(-c3cccc(C)c3)no2)c1` it is 1.
On the same count and under the same terms, the figure for `O=C(Nc1ccccc1-c1nc(-c2cccnc2)no1)c1cccs1` is 1.
`Fc1ccccc1-c1nc(-c2ccc(Cl)cc2)no1`: the “proportion of mobile C. elegans dauer larvae” value was 1.
Take `COc1cccc(-c2noc(-c3cc(C)ccc3C)n2)c1`: the “proportion of mobile C. elegans dauer larvae” value was 1.
On the same count and under the same terms, the figure for `Cc1cc(C)c(OCc2nc(-c3ccncc3)no2)c(C)c1` is 1; for `CCN(C(=O)CSc1nnc(-c2ccncc2)o1)c1ccccc1` it is 1; for `Clc1ccc(-c2nc(-c3ccc4c(c3)OCO4)no2)cc1` it is 1.
Consider `Cc1ccc(C)c(-c2nc(-c3ccc(Cl)cc3)no2)c1`, for which the “proportion of mobile C. elegans dauer larvae” value is 1.
In the case of `CCOc1nc(-c2ccc(C)cc2)ccc1-c1noc(-c2ccc(F)cc2)n1`, the “proportion of mobile C. elegans dauer larvae” value is 1.
As to `Clc1ccc(-c2nnc(SCc3ccccc3)o2)cc1`, the “proportion of mobile C. elegans dauer larvae” value was 1.
With `Fc1ccc(-c2nc(-c3ccc(Br)cc3)no2)cc1`, the “proportion of mobile C. elegans dauer larvae” value was 1.
For the compound `Cc1cc(Cl)ccc1OCc1nc(-c2ccccc2)no1`, the “proportion of mobile C. elegans dauer larvae” value is 1.
`CCOc1cc(-c2nc(-c3ccc(OC)cc3)no2)cc(OCC)c1OCC`: the “proportion of mobile C. elegans dauer larvae” value was 1.
The same measure, in the same setting: then `Cn1c(SCc2nnc(-c3ccccc3)o2)nnc1-c1ccco1`, with 1.
The same measure, in the same setting: then `Clc1ccc(OCc2nc(-c3ccccn3)no2)c(Br)c1`, with 1; and `NC(=O)COc1ccccc1-c1nc(-c2ccccc2Cl)no1`, with 1.
Same read-out and setting: then `Cc1ccccc1OCc1nc(-c2ccc(NC(=O)c3ccc(Br)o3)cc2)no1`, with 1; and `Clc1ccc(CSc2nnc(-c3ccccc3Cl)o2)cc1`, with 1.
For `Cc1ccccc1CSc1nnc(-c2ccccc2)o1`, the “proportion of mobile C. elegans dauer larvae” value is 1.
On to `Clc1ccc(-c2noc(COc3ccc4c(c3)OCO4)n2)cc1`, for which the “proportion of mobile C. elegans dauer larvae” value was 1.
The same measure, in the same setting: the figure for `c1coc(-c2nnc(-c3ccco3)o2)c1` is 1; for `COc1ccc(-c2noc(COc3ccc4c(c3)CCCC4)n2)cc1` it is 1.
Consider `COc1ccccc1OCc1nc(-c2ccc(Cl)cc2)no1`, for which the “proportion of mobile C. elegans dauer larvae” value was 1.
The same measure, in the same setting: the figure for `COc1ccc(Cl)cc1-c1noc(COc2ccccc2C)n1` is 1; for `Clc1ccccc1-c1noc(-c2cccnc2)n1` it is 1; for `Clc1cc(Br)ccc1OCc1nc(-c2ccncc2)no1` it is 0.929.

A further experiment concerns Ditylenchus dipsaci. Description: proportion of mobile D. dipsaci (mixed stage) relative to DMSO control (fraction of DMSO control); higher = more viable, less nematicidal, active = 0.86 or less; extreme values may be limits of the assay. To be noted: 60 µM; 5 days; temperature: 20 °C. Summed up:
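The worms, D. dipsaci raised on pea plants in Gamborg B-5 agar, were recovered through a filter funnel into water. Each well of a 96-well plate then held about 20 of them in distilled water plus pinned compound at 60 µM final (0.6% v/v DMSO), and the sealed plates were shaken at 200 rpm at 20 °C for 5 days. Following addition of 2 µL 1 M NaOH, mobile worms were counted by microscopy, and mobility was expressed against DMSO controls as the average of two biological replicates.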
Take `Cc1ccc(-c2noc(-c3ccc(Cl)cc3)n2)cc1`: the “proportion of mobile D. dipsaci” value was 1.
In the case of `COc1ccc(-c2nnc(SCC(=O)Nc3c(F)cc(F)cc3Br)o2)cc1`, the “proportion of mobile D. dipsaci” value was 1.
Still for that read-out and setting: then `COc1ccc(-c2noc(-c3ccccc3C(=O)Nc3cccc(C)c3C)n2)cc1`, with 1; and `Fc1ccc(-c2noc(-c3ccc(Cl)cc3)n2)cc1`, with 1.
As to `Fc1ccc(OCc2nc(-c3ccc(Cl)cc3)no2)cc1`, the “proportion of mobile D. dipsaci” value is 1.
`COc1ccc(Br)cc1-c1noc(-c2ccncc2)n1`: the “proportion of mobile D. dipsaci” value was 1.
On to `Cc1ccccc1OCc1nc(-c2cccc(C(F)(F)F)c2)no1`, for which the “proportion of mobile D. dipsaci” value is 1.
On to `O=C(CSc1nnc(-c2ccccc2)o1)NC1CCCCC1`, for which the “proportion of mobile D. dipsaci” value is 1.
The same measure, in the same setting: then `Clc1ccccc1OCc1nc(-c2ccc(Br)cc2)no1`, with 1.
For `Clc1ccc(CSc2nnc(-c3ccccn3)o2)cc1`, the “proportion of mobile D. dipsaci” value is 1.
Turning to `O=C(CSc1nnc(-c2ccco2)o1)Nc1cccc(Cl)c1Cl`, the “proportion of mobile D. dipsaci” value was 1.
On the same count and under the same terms, the figure for `O=C(CSc1nnc(-c2ccc(Br)cc2)o1)OCc1ccccc1` is 1.
Same read-out and setting: then `Clc1cc(Br)ccc1OCc1nc(-c2cccnc2)no1`, with 1; and `COc1cccc(OCc2nc(-c3cccc(C)c3)no2)c1`, with 1; and `O=C(Nc1ccccc1-c1nc(-c2cccnc2)no1)c1cccs1`, with 1.
For the compound `Fc1ccccc1-c1nc(-c2ccc(Cl)cc2)no1`, the “proportion of mobile D. dipsaci” value is 1.
As for `COc1cccc(-c2noc(-c3cc(C)ccc3C)n2)c1`, the “proportion of mobile D. dipsaci” value was 1.
Regarding `Cc1cc(C)c(OCc2nc(-c3ccncc3)no2)c(C)c1`, the “proportion of mobile D. dipsaci” value is 1.
On the same count and under the same terms, the figure for `CCN(C(=O)CSc1nnc(-c2ccncc2)o1)c1ccccc1` is 1; for `Clc1ccc(-c2nc(-c3ccc4c(c3)OCO4)no2)cc1` it is 1.
Same read-out and setting: the figure for `Cc1ccc(C)c(-c2nc(-c3ccc(Cl)cc3)no2)c1` is 1.
On the same count and under the same terms, the figure for `CCOc1nc(-c2ccc(C)cc2)ccc1-c1noc(-c2ccc(F)cc2)n1` is 1; for `Clc1ccc(-c2nnc(SCc3ccccc3)o2)cc1` it is 1; for `Fc1ccc(-c2nc(-c3ccc(Br)cc3)no2)cc1` it is 1.
As to `Cc1cc(Cl)ccc1OCc1nc(-c2ccccc2)no1`, the “proportion of mobile D. dipsaci” value was 1.
As for `CCOc1cc(-c2nc(-c3ccc(OC)cc3)no2)cc(OCC)c1OCC`, the “proportion of mobile D. dipsaci” value was 1.
Still for that read-out and setting: then `Cn1c(SCc2nnc(-c3ccccc3)o2)nnc1-c1ccco1`, with 1; and `Clc1ccc(OCc2nc(-c3ccccn3)no2)c(Br)c1`, with 1; and `NC(=O)COc1ccccc1-c1nc(-c2ccccc2Cl)no1`, with 1.
On to `Cc1ccccc1OCc1nc(-c2ccc(NC(=O)c3ccc(Br)o3)cc2)no1`, for which the “proportion of mobile D. dipsaci” value was 1.
For `Clc1ccc(CSc2nnc(-c3ccccc3Cl)o2)cc1`, the “proportion of mobile D. dipsaci” value is 1.
Still for that read-out and setting: then `Cc1ccccc1CSc1nnc(-c2ccccc2)o1`, with 1; and `Clc1ccc(-c2noc(COc3ccc4c(c3)OCO4)n2)cc1`, with 1.
As to `c1coc(-c2nnc(-c3ccco3)o2)c1`, the “proportion of mobile D. dipsaci” value is 1.
Same read-out and setting: the figure for `COc1ccc(-c2noc(COc3ccc4c(c3)CCCC4)n2)cc1` is 1; for `COc1ccccc1OCc1nc(-c2ccc(Cl)cc2)no1` it is 1; for `COc1ccc(Cl)cc1-c1noc(COc2ccccc2C)n1` it is 1.
For the compound `Clc1ccccc1-c1noc(-c2cccnc2)n1`, the “proportion of mobile D. dipsaci” value was 1.
On the same count and under the same terms, then `Clc1cc(Br)ccc1OCc1nc(-c2ccncc2)no1`, with 1.
